Assay results reported in PubChem BioAssay AID686979 (National Center for Advancing Translational Sciences (NCATS), 2013).
Hit rate of the full screen: of about 420,000 compounds, about 50,000 (12%) were called active. Another 26% or so got no clear call; they are omitted. Many of the other results were omitted from the sample, so actives are more common in it than they were. Unmarked numbers belong to inactive results. Calls follow the shape of the dose curve; as a rule, active = well fitted inhibition curve with a large enough effect; inconclusive = small, poorly fitted or top-dose-only effect; inactive = flat fitted curve, though single readings scatter.

Assay: qHTS for Inhibitors of human tyrosyl-DNA phosphodiesterase 1 (TDP1): qHTS in cells in presence of CPT; also: nearly all actives have a fitted effect of over 55% in size
Settings: chicken DT40 Tdp1-/-;hTDP1 cells + 20 nM CPT, ATP luminescence, 48 h; series mostly up to 46.2 µM; activity change, negative = growth inhibition: at the top concentration
In short: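 Chicken DT40 Tdp1-/- cells complemented with human TDP1, 400 cells/well, exposed to compounds plus 20 nM camptothecin for at least 48 h at 37 C; viability read as ATP content by CellTiter-Glo luminescence.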
% is scaled to controls: 0 for no effect and ±100 for the full control effect; potency is read from the fitted curve at half-maximal effect.

Row | Compound | activity change, negative = growth inhibition | Potency
1 | CN(C(=O)C1CCN(c2ncnc3c2nc2n3CCCCC2)CC1)C1CCCCC1 |  | 20.6 µM (active)
2 | O=C(COc1coc(CN2CCN(c3ccccc3F)CC2)cc1=O)N1CCc2ccccc21 | -16.5% | 
3 | COc1ccc(N(CC(=O)NC2CCCC2)C(=O)CS(=O)CC(=O)Nc2ccc3c(c2)OCO3)cc1 (configuration not stated) | -3.24% | 
4 | Cc1ccnc(NC(=O)C2CCN(S(=O)(=O)c3c(C)c(C)cc(C)c3C)CC2)c1 | 26.2% | 
5 | Cc1cc(C)cc(C(=O)OCC(=O)NCCNC(=O)COC(=O)c2cc(C)cc(C)c2)c1 | -13.7% | 
6 | CCOc1ccc(C(=O)NC2CCN(C(=O)Nc3ccccc3OC)CC2)cc1 | -11.3% | 
7 | COc1ccc(CC(=O)Nc2ccccc2NC(=O)c2ccco2)cc1OC | -0.664% | 
8 | COc1cc(/C(=C/c2ccccc2)c2ccccc2)c2c(c1)oc1ccccc12 |  | inactive
9 | S=C(NCc1ccco1)Nc1ccc2c(c1)OCCO2 | -11.7% | 
10 | COc1ccccc1N(CC(=O)N/N=C(\C)c1ccccc1O)S(=O)(=O)c1ccc(C)cc1 | -94.3% | 
11 | CSc1nc(O)c(Cc2ccccc2)c(=O)[nH]1 | -2.58% | 
12 | O=c1cc(COc2cccc(C(F)(F)F)c2)nc2sc3c(n12)CCCC3 | -5.15% | 
13 | COCCn1c(=O)c(-c2ccc(OC)cc2)nc2cnc(Oc3cccc(Cl)c3)nc21 | 4.38% | 
14 | O=C(NC1CCCCC1)C1CC(=O)N(CCc2ccccc2)C1 (configuration not stated) | -5.56% | 
15 | O=C(CCl)N(Cc1cccc([N+](=O)[O-])c1)c1cccc(Cl)c1 |  | 2.31 µM (active)
16 | CC1=NN(c2ccc(Cl)c(C(=O)O)c2)C(=O)/C1=C/c1ccc(-c2ccccc2[N+](=O)[O-])o1 | 6.09% | 
17 | CCNC(=O)c1cccc(NC(=O)C2CC(=O)N(CCc3ccccc3)C2)c1 (configuration not stated) | -1.71% | 
18 | Cc1cccc(-c2nnc(SC(C)C(=O)Nc3ccccc3)n2C)c1 (configuration not stated) | -10.2% | 
19 | O=c1cc(CN2CCN(c3cccc(Cl)c3)CC2)c2cc3c(cc2o1)CCCC3 | -28.5% | 
20 | COc1ccccc1C(=O)NCCC(=O)NC(C)CCc1ccccc1 (configuration not stated) | -16.7% | 
21 | CC(C)=CCN1CCC2(CCc3ccccc32)CC1 |  | 11.6 µM (active)
22 | Cc1ccccc1OCC(=O)Nc1ccc(S(=O)(=O)N2CCOCC2)cc1 | -15.5% | 
23 | COc1ccc(C(=O)NCC(=O)N/N=C/c2ccc([N+](=O)[O-])o2)cc1OC |  | 2.31 µM (active)
24 | Cc1nn(CC(=O)NCc2ccccn2)c(C)c1[N+](=O)[O-] | 11.2% | 
25 | O=C1/C(=C/c2ccc3c(c2)OCO3)Oc2cc(OCC(=O)N3CC(O)C[C@H]3C(=O)O)ccc21 (some centres not stated) | -3.66% | 
26 | CCCC[C@@H]1CN=C(N)N1CCCC |  | 9.2 µM (active)

Row | Compound | activity change, negative = growth inhibition | Potency
27 | O=C(c1ccncc1)N1CCN(c2ccc3ccccc3n2)CC1 | -24.9% | 
28 | Clc1ccc(-n2nnnc2-c2cnc(-c3ccccn3)nc2-c2cccs2)cc1 |  | 6.51 µM (active)
29 | Cc1ccc(S(=O)(=O)NCC(=O)N2CCN(c3ccccn3)CC2)cc1 | -5.89% | 
30 | Cc1onc(NC(=O)c2ccc([N+](=O)[O-])o2)c1Br | -19.5% | 
31 | CC(C)CN(C(=O)CSc1nncn1C)C1CCS(=O)(=O)C1 (configuration not stated) | 4.23% | 
32 | O=C1C2C3C=CC(C3)C2C(=O)N1c1ncc([N+](=O)[O-])s1 (configuration not stated) | 23.9% | 
33 | Cc1ccccc1-c1nc(CS(=O)(=O)CC(=O)NC(C)c2ccccc2)c(C)o1 (configuration not stated) |  | 16.4 µM (active)
34 | Cc1ccc(S(=O)(=O)NCC(=O)NNC(=O)c2ccc(Br)cc2)cc1C | 8.9% | 
35 | COc1ccc2oc(=O)c(C(=O)N3CCN(c4ccccc4F)CC3)cc2c1 | -26.6% | 
36 | Cn1c(=O)n(Cc2c(F)cccc2Cl)c(=O)c2c1nc1n2CCN1c1ccc(F)cc1 | -6.42% | 
37 | CCC(=O)Nc1ccc(C(=O)N2CCN(C(=O)c3ccco3)CC2)cc1 | -9.24% | 
38 | Cc1oc2ncnc(N3CCCCC3)c2c1C(=O)N1CCN(c2cccc(Cl)c2)CC1 |  | 16.4 µM (active)
39 | O=C(NCC(=O)N1CCCCCCC1)c1ccccc1Cl | -3.35% | 
40 | O=C(NCCc1ccccc1)c1c[nH]c2ccc(F)cc2c1=O | 9.16% | 
41 | COc1ccc(CC(=O)NC2CCSc3ccccc32)cc1OC (configuration not stated) | -18.5% | 
42 | O=C(COC(=O)c1cc(S(=O)(=O)N2CCOCC2)ccc1F)NC1CC1 | 13.6% | 
43 | NS(=O)(=O)c1ccccc1NC(=O)c1c(O)c2ccccc2[nH]c1=O | -1.4% | 
44 | CSc1cccc(NC(=O)C2CCCN2S(=O)(=O)c2ccc3c(c2)CCC(=O)N3)c1 (configuration not stated) | -21.6% | 
45 | O=C(/C=C/c1cccc(F)c1)NC1CC1 | 14.9% | 
46 | O=C(Cn1ncn2nc(-c3cccs3)cc2c1=O)NCc1cccc(Br)c1 | -20.4% | 
47 | CCn1nc(C)cc1C(=O)N1CCCC(C(=O)c2cccc(OC)c2)C1 (configuration not stated) | -26.5% | 
48 | COc1ccc(OCc2ccc(-c3nc(C#N)c(N4CCN(c5ccccc5)CC4)o3)o2)cc1 | 1.42% | 
49 | COc1ccc(S(=O)(=O)N2CCN(C(=O)NC3CCCCC3)CC2)cc1 | 2.96% | 
50 | NC(=O)NC(=O)CSc1nc2cc([N+](=O)[O-])ccc2n1-c1cccc(C(F)(F)F)c1 |  | 10.3 µM (active)
51 | Cc1ccccc1-c1nc(C#N)c(NCc2ccco2)o1 | 25.6% | 
52 | Cc1cc([N+](=O)[O-])c(NC2CCCCC2)c([N+](=O)[O-])c1 | 1.16% | 
